Sampled rows, rich in hits. Any-hit rate of the full collection: about 10%.
LMNA splice mod: modulators of lamin A splicing | HeLa LMNA splicing GFP/RFP minigene ratio, 48 h | Potency, µM (series often up to 46.1 µM), for inactives: at the highest dose ratio change, negative = inhibition, hits mostly inhibitors | hit rate 0.01% among 200,000; active = well fitted inhibition curve with a large enough effect in the signal ratio, with a control signal flat, not every such curve was filed as active; inconclusive = small, poorly fitted or top-dose-only effect, or effect the other way, or a change in a side signal; the % refers to the signal ratio; also: potency is read from the fitted curve at half-maximal effect
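S3 HeLa stable clones carrying a lamin A-EGFP splicing minigene plus DsRed2 were seeded at 600 cells/well in Opti-MEM with 2% FBS, pin-dosed and incubated 48 h at 37°C. Acumen cytometry (488 nm) gave the GFP/RFP total-intensity ratio.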
KinaseGlo FLuc: counter-screen: inhibitors of Kinase-Glo firefly luciferase; Kinase-Glo luciferase, ATP luminescence, 8 min; hit rate 0.28% among 200,000; Q27757; Potency, µM (highest dose often 38.3 µM), without a hit: at the top dose activity change, negative = inhibition, actives largely listed as inhibitors; active = well fitted inhibition curve with a large enough effect; inconclusive = small, poorly fitted or top-dose-only effect; also: potency is read from the fitted curve at half-maximal effect; nearly all actives have a fitted effect of over 60% in size
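Luminescence was the read-out, taken after 8-minute incubation at ambient temperature. Luciferase turned over luciferin with 10 uM ATP in imidazole pH 7.2 buffer containing KCl, MgCl2, Tween 20 and BSA.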
ALDH1A1 inh: blocks purified human ALDH1A1 activity; Purified ALDH1A1, NADH fluorescence, propionaldehyde substrate; hit rate 7.3% among 220,000; Potency, µM (doses to about 75.3 µM), inactives show at the top dose activity, negative = inhibition, most hits filed as inhibitors; P00352;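 also: potency is read from the fitted curve at half-maximal effect; plate controls were no enzyme wells and a reference inhibitor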
Target sequence (P00352 whole entry, looked up): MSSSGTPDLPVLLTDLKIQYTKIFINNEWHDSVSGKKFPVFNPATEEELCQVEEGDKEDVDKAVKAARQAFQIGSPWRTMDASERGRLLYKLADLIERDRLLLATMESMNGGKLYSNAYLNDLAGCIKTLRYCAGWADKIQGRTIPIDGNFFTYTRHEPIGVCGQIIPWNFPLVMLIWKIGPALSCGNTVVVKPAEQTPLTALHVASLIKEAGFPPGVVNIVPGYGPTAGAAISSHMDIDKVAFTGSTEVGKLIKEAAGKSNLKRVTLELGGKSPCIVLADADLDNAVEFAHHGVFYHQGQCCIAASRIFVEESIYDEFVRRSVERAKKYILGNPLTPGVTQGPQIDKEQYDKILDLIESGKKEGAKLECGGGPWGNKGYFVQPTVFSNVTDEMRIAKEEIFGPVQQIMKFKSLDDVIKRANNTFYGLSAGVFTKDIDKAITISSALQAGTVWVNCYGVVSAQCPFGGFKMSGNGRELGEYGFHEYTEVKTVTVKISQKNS
PNC inhibitor: blocks assembly of the perinucleolar compartment | PC3M PTB-GFP, PNC prevalence imaging, 16 h; stronger effect = lower value | activity change (PNC), negative = inhibition, % at 10 µM | hit rate 3.1% among 140,000 | AID 2417;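 active = readout at or below -70, meaning at least 70% loss of cells showing the perinucleolar compartment, a nuclear body marking cancer cells; inconclusive = readout between -30 and a set limit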;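 also: plate controls were DMSO wells for no effect and camptothecin positive control wells for full effect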
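PC3M cells stably expressing PTB-GFP, 750–1000 cells/well, treated 16 h at 37 °C with compound (23 nl of library stock), in duplicate. After paraformaldehyde fixation and Hoechst stain, imaged at 20x; PNC prevalence scored by image analysis.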
HPGD block: blocks human HPGD enzyme activity; P15428; purified HPGD, NADH fluorescence kinetic, PGE2 substrate; Potency, µM, for inactives: at the highest dose activity change, negative = inhibition, most hits filed as inhibitors; hit rate 4.3% among 150,000; also: potency is read from the fitted curve at half-maximal effect
Target sequence (P15428 whole entry, looked up): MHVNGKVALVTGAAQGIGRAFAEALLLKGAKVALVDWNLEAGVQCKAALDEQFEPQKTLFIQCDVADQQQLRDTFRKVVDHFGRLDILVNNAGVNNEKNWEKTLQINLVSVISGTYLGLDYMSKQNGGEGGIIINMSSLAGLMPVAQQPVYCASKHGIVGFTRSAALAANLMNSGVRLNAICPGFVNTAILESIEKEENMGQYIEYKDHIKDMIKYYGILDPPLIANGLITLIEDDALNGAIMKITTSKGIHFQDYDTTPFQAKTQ
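20 nM HPGD preincubated 15 min at room temperature with compound in 50 mM Tris-HCl pH 8, 0.01% Tween 20. Started with 1 mM NAD+ and 30 uM prostaglandin E2; NADH fluorescence (360/450 nm) read 5 times over 30-s intervals, last minus first.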
Active calls of the source: *; ? = inconclusive; · = no result shown; [ ] = dose if it differs, or a comment. Unless noted, calls follow the shape of the dose curve; as a rule, active = well fitted inhibition curve with a large enough effect (not every such curve was filed as active); inconclusive = small, poorly fitted or top-dose-only effect, or another doubt; inactive = no such curve, though single readings can be large or run the other way. Unless noted, % is scaled to controls: 0 for no effect and ±100 for the full control effect.

SMILES	LMNA splice mod	KinaseGlo FLuc	ALDH1A1 inh	PNC inhibitor	HPGD block
Cn1cc(SCC(=O)N2CCCc3ccccc32)c2ccccc21	-24%	0%	10µM*	-10	-14%
Cc1sc2ccccc2[n+]1CCC(=O)O	·	0%[7.66 µM]	5%[13.5 µM]	·	-3%
Fc1ccc(Nc2nc(Oc3ccc4c(c3)OCO4)nc(N3CCOCC3)n2)c(F)c1	1%	-2%	12%	-95*	-4%
O=C1CCC(=O)N1CNc1cccnc1	18%	-2%	12%	6	-3%
COc1ccc(OC)c2sc(N(Cc3cccnc3)C(=O)c3ccco3)nc12	-16%[46 µM]	·	·	·	·
CCOc1cc2[nH]c(=O)n(CCCCC(=O)N3CCCCCC3)c(=O)c2cc1OCC	-8%	3%	?	-100*	?
CC[C@H](Cc1c(I)cc(I)c(N)c1I)C(=O)O	?	2%[17.1 µM]	-5%[20.9 µM]	·	-7%
COC(=O)c1c(NC(=O)C2CCCO2)sc2c1CCC2 (stereo not given)	16%	-2%	14µM*	?	-24%
CCCCCCCCCS(=O)(=O)N/N=C/c1cccc([N+](=O)[O-])c1	?	-2%	0.32µM*	?	20µM*
O=C(NCc1ccccc1)c1c2c(nc3ccccc13)C(=O)N(C1CCCCC1)C2	-5%[46 µM]	·	·	·	·
CN(C)C[C@H]1CCC[C@@H](CN(C)C)C1=O	·	-4%[7.66 µM]	-4%[13.5 µM]	·	-3%
CCN(CCO)c1nc(SC)nc2c1sc1nc(-c3ccco3)c3c(c12)CCC3	?	0%	2µM*	?	?
CCOc1cccc(CNc2ccc(O)cc2)c1OCc1ccc(Cl)cc1Cl	?	-3%	22µM*	9	-7%
NNc1ccc(Cl)nn1	·	·	18µM*	·	·
Cc1cc(C(=O)Nc2nc(C)c(C(=O)N(C)C)s2)ccc1[N+](=O)[O-]	-3%	-4%	10%	4	-6%
CCN(CC)CCCNC(=O)CN1C(=O)CCn2nc(-c3cn(C)c4ccccc34)cc21	18%[46 µM]	·	·	·	·
CCCC[C@@H]1C[C@H]1C(NC(=O)c1cccs1)c1ccc(Cl)cc1 (stereo not given in full)	·	-1%	-4%	·	-14%
COc1ccc(NC(=S)Nc2cc(-c3ccccc3)[nH]n2)cc1Cl	?	3%	10µM*	?	-29%
CCN(CC)CCCNC(=S)N1CCn2c(nc3ccccc32)C1	1%	-4%	7%	-116*	-13%
N#C/C(=C\c1ccc(O)c(O)c1)C(=O)c1ccc(O)c(O)c1	?	-6%	?	·	7.9µM*
COc1ccc(CCNC(=O)COC(=O)Cn2cnc3ccccc32)cc1OC	-8%[46 µM]	5%	?	·	·
N#Cc1cc([N+](=O)[O-])ccc1NC(=O)COC(=O)C12CC3CC(CC(C3)C1)C2	·	5%	22µM*	·	·
COc1ccc(N2C(=O)CC(Sc3nc4ccccc4s3)C2=O)cc1OC (stereo not given)	?	-3%	3.5µM*	·	·
CCC1(C)Nc2ccccc2C(=O)N1O (stereo not given)	2%	3%	-5%	53	25µM*
COc1ccc(OCc2cccc(C(=O)NN)c2)cc1	?	-11%	0.32µM*	?	-16%
SMILES	LMNA splice mod	KinaseGlo FLuc	ALDH1A1 inh	PNC inhibitor	HPGD block
COc1ccc(CNCc2ccco2)cc1OCc1ccccc1	-2%	16%	11µM*	?	-11%
CCSc1nnc([C@@H]2CCCN2C(=O)OC(C)(C)C)o1	7%	-4%	?	-8	-8%
Cn1c(SCCCC(=O)c2ccc(Br)cc2)nnc1-c1ccncc1	?	-4%	7%	5	18µM*
Cc1[nH]c2ccccc2c1-c1cc(-c2cc(-c3c(C)[nH]c4ccccc34)nc(N)n2)nc(N)n1	·	-8%[7.66 µM]	13%[13.5 µM]	·	-4%
C=CCSC1=C(C#N)C(c2ccc(C(C)C)cc2)CC(=O)N1 (stereo not given)	-6%	16%	28µM*	-1	-14%
CCOc1ccccc1CNS(=O)(=O)c1ccc2[nH]c(=O)sc2c1	?	8%	?	-107*	-22%
Cc1ccc(NC2c3ncccc3C(=O)N2Cc2cccs2)cc1 (stereo not given)	23%[9.22 µM]	2%	28µM*	·	·
Cc1cc2cc3c(cc2nc1SCc1ccccn1)OCCO3	-16%	-3%	-5%	?	-10%
O=C(OC(C(=O)Nc1ccc([N+](=O)[O-])cc1Br)c1ccccc1)c1ccccc1 (stereo not given)	-4%[46 µM]	6%	?	·	·
COc1cccc(NC(=O)CCc2nc3c(C)nn(-c4ccc(C)cc4)c3n(C)c2=O)c1	-5%[46 µM]	·	·	·	·
Cc1nc(NCc2ccccc2)c2nc(-c3ccccc3)n(CCN3CCOCC3)c2n1	·	-4%	?	·	?
CCC(C)[C@H](NC(=O)NCc1ccco1)C(=O)OC (stereo not given in full)	·	·	13µM*	·	·
Cc1nn2c(NCCOCCO)c3c(nc2c1-c1ccccc1)CCCC3	4%	-7%	32µM*	88	-15%
COc1ccc(C(CNC(=O)COc2ccc(Cl)c(C)c2)N2CCOCC2)cc1 (stereo not given)	11%[46 µM]	·	·	·	·
CCSCCCC(=O)O	·	0%[7.66 µM]	-8%[13.5 µM]	·	-8%
O=C(O)c1cnn(-c2ccccc2)c1-n1cccc1	-3%	1%	-3%	-15	-5%
COC(=O)C1=C(CN2CCN(C)CC2)NC(=O)NC1c1cc(C)ccc1C (stereo not given)	4%	-1%	2%	?	0%
C=CCSC1=NC(N)=C(C#N)C2(CCCCC2)C1C(N)=O (stereo not given)	8%	-2%	?	25	-10%
CCN(CC)S(=O)(=O)c1ccc(N2CCOCC2)c(NC(=O)COc2ccccc2)c1	-15%[46 µM]	-3%	0.22µM*	·	·
O=Cc1cnc(N2CCN(Cc3ccccc3)CC2)s1	·	0%	0.79µM*	·	·
COc1ccc(Nc2nnc(-c3ccc(C)cc3)c3ccccc23)cc1C(=O)N1CCCCC1	?	-1%	?	-4	?
Cc1nc2cnc(Oc3cccc(Cl)c3)nc2n(CCc2ccccc2)c1=O	·	-2%	6.3µM*	·	-12%
CCN(CC)S(=O)(=O)c1ccc2c(c1)N(CC(=O)N1CCN(c3cccc(OC)c3)CC1)C(=O)CO2	1%[46 µM]	·	·	·	·

High-throughput results deposited in PubChem BioAssay by National Center for Advancing Translational Sciences (NCATS).
